Source: ChEMBL document CHEMBL1961873, “Compounds: GSK PKIS; Assays: Nanosyn kinase panel” (2012)

Legend:
[1] = target: T1, Inhibitor of nuclear factor kappa-B kinase subunit epsilon (Homo sapiens) (UniProt Q14164); settings: at 1 µM;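 further: reported values are averaged percent inhibition figures against human IKKε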
T1 sequence (whole entry): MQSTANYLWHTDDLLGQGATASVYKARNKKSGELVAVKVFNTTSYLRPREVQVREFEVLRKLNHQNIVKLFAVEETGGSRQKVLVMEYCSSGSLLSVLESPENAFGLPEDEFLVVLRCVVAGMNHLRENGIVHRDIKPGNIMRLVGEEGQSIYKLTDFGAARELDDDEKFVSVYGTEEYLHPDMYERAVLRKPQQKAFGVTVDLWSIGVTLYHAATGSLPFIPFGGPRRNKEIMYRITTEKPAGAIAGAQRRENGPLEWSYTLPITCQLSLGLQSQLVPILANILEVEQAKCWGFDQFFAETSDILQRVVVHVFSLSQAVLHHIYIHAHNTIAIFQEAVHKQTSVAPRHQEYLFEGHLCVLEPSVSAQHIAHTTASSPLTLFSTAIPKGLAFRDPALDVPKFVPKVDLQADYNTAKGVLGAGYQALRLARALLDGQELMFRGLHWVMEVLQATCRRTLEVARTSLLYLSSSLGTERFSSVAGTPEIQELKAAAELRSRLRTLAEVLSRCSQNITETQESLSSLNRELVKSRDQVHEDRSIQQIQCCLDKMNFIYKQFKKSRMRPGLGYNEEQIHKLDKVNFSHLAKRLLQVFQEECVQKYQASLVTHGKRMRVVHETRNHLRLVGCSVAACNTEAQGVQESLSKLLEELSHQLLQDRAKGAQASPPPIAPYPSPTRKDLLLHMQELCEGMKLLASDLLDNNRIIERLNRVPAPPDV

[2] = target: T2, Serine/threonine-protein kinase Nek1 (Homo sapiens) (UniProt Q96PY6); settings: at 0.1 µM
T2 sequence (whole entry): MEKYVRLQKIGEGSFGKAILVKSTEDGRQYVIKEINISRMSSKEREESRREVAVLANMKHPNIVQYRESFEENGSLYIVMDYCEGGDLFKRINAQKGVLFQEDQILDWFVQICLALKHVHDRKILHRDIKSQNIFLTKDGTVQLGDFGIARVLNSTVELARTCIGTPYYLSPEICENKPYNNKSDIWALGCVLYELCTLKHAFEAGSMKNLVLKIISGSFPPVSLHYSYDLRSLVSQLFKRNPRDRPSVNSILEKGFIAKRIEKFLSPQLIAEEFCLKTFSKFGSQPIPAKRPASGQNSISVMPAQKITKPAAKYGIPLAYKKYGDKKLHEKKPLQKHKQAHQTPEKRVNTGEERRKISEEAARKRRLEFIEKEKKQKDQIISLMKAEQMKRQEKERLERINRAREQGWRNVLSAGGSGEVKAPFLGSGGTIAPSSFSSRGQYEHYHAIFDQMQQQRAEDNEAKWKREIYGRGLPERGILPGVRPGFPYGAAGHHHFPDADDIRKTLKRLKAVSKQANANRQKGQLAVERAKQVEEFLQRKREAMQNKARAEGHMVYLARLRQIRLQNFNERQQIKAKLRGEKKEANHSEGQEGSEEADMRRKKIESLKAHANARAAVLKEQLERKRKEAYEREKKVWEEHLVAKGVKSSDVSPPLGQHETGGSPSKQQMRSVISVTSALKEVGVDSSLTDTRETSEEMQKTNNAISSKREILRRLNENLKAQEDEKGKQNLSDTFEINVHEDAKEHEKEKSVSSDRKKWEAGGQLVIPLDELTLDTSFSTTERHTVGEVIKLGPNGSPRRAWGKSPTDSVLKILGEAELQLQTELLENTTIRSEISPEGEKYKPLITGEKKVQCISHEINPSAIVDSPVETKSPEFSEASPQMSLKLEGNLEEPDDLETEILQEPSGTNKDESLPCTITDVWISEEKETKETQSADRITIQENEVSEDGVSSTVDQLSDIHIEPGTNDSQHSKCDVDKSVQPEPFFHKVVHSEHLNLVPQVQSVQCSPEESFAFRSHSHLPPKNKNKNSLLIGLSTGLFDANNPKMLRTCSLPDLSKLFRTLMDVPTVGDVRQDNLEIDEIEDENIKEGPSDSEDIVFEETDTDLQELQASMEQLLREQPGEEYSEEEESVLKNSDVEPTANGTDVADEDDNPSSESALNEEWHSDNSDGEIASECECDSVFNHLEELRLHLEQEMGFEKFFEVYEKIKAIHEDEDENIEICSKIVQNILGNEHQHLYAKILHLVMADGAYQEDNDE

[3] = target: T2, Serine/threonine-protein kinase Nek1 (Homo sapiens); settings: at 1 µM
[4] = target: T3, Serine/threonine-protein kinase Nek2 (Homo sapiens) (UniProt P51955); settings: at 0.1 µM
T3 sequence (whole entry): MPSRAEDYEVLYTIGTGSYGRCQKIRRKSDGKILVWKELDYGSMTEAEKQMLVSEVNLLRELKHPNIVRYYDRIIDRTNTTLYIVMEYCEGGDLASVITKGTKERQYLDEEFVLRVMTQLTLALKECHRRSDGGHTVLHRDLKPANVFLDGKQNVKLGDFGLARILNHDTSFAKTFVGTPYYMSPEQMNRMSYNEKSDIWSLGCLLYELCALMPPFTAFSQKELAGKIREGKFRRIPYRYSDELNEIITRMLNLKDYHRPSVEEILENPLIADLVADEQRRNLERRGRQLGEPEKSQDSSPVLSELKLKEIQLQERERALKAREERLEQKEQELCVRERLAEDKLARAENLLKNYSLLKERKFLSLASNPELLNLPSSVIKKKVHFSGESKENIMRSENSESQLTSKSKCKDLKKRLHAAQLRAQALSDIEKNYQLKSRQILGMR

[5] = target: T3, Serine/threonine-protein kinase Nek2 (Homo sapiens); settings: at 1 µM
[6] = target: Serine/threonine-protein kinase Nek6 (Homo sapiens) (UniProt Q9HC98); settings: at 0.1 µM
[7] = target: Serine/threonine-protein kinase Nek6 (Homo sapiens) (UniProt Q9HC98); settings: at 1 µM
[8] = target: Serine/threonine-protein kinase Nek7 (Homo sapiens) (UniProt Q8TDX7); settings: at 0.1 µM
[9] = target: Serine/threonine-protein kinase Nek7 (Homo sapiens) (UniProt Q8TDX7); settings: at 1 µM
[10] = target: T4, Serine/threonine-protein kinase Nek9 (Homo sapiens) (UniProt Q8TD19); settings: at 0.1 µM
T4 sequence (whole entry): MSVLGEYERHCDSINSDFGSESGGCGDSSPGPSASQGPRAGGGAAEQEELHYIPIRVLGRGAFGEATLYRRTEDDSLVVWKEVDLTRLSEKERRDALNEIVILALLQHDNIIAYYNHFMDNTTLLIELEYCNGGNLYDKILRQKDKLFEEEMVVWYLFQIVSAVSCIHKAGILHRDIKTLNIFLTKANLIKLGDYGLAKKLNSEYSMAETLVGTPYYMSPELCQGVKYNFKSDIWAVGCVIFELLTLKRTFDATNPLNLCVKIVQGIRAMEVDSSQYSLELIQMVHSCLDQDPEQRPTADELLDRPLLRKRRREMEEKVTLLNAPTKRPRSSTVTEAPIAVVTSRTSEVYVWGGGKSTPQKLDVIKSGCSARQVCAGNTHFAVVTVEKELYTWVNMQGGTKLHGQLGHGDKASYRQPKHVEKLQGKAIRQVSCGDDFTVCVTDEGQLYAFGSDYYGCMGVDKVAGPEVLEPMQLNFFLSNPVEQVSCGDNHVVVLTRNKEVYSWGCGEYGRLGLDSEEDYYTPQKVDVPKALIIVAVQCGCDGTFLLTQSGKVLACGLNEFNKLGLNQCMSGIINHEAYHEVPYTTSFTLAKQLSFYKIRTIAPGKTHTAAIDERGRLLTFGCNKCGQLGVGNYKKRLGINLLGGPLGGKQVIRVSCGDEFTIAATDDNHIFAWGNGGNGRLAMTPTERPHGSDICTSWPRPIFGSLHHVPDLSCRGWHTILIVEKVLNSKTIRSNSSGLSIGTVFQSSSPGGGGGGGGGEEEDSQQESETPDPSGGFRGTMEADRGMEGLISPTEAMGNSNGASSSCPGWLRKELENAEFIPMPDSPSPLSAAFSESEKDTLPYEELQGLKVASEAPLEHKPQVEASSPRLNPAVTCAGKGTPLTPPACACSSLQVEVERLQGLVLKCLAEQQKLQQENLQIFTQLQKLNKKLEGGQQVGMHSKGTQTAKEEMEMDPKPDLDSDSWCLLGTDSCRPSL

[11] = target: T4, Serine/threonine-protein kinase Nek9 (Homo sapiens); settings: at 1 µM
[12] = target: Serine/threonine-protein kinase PLK1 (Homo sapiens) (UniProt P53350); settings: at 0.1 µM
[13] = target: Serine/threonine-protein kinase PLK1 (Homo sapiens) (UniProt P53350); settings: at 1 µM
[14] = target: T5, Dual specificity protein kinase TTK (Homo sapiens) (UniProt P33981); settings: at 0.1 µM
T5 sequence (whole entry): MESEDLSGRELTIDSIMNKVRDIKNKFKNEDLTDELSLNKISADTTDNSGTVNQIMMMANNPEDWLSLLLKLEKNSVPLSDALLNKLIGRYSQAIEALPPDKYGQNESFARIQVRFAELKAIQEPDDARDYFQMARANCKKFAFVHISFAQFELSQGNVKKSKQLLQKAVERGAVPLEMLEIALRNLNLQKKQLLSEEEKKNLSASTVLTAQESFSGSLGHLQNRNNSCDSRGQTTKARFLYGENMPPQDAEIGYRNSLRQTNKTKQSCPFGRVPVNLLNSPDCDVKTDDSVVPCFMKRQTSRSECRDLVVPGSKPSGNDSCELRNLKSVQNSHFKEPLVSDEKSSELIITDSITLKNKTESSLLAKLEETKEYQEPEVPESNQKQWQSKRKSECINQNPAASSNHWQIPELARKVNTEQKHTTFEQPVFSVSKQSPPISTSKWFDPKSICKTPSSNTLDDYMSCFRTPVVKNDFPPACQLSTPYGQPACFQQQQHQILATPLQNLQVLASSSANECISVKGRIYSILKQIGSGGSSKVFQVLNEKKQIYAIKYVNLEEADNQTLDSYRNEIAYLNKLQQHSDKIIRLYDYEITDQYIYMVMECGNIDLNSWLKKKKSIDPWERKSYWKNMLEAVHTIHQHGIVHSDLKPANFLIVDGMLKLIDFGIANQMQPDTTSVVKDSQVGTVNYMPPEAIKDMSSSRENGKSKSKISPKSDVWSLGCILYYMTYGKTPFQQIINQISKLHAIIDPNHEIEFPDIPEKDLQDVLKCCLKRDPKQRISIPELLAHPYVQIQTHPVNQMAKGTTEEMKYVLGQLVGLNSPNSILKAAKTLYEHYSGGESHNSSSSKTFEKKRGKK

[15] = test system: T6, Receptor-type tyrosine-protein kinase FLT3 (Homo sapiens), P36888 [D835Y]; settings: at 1 µM
T6 sequence (whole entry): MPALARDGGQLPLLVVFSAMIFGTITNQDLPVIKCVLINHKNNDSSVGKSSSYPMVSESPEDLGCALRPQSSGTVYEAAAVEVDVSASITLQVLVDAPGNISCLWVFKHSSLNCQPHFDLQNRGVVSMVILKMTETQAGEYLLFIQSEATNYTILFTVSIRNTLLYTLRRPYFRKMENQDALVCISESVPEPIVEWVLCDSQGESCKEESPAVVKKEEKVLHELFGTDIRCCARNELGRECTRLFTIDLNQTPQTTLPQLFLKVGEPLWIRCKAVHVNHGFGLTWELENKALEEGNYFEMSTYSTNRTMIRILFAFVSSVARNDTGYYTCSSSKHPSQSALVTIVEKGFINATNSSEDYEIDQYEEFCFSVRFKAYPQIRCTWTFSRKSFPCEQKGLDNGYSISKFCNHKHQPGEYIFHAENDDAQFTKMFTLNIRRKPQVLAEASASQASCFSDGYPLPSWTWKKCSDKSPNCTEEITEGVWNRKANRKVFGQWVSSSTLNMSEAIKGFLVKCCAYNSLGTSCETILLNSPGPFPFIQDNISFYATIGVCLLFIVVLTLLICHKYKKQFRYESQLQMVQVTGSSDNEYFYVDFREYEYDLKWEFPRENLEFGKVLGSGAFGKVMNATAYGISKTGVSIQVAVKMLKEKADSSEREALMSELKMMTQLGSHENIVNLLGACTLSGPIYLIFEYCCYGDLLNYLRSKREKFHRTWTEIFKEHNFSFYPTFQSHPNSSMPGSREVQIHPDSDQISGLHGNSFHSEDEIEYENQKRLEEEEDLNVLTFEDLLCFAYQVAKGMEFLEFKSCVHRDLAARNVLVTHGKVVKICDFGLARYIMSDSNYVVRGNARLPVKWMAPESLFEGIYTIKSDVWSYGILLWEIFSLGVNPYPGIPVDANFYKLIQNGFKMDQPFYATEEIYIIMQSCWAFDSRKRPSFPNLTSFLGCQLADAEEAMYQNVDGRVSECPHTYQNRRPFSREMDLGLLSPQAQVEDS

[16] = target: Vascular endothelial growth factor receptor 3 (Homo sapiens) (UniProt P35916); settings: at 0.1 µM
[17] = target: Vascular endothelial growth factor receptor 3 (Homo sapiens) (UniProt P35916); settings: at 1 µM
[18] = target: Macrophage colony-stimulating factor 1 receptor (Homo sapiens) (UniProt P07333); settings: at 0.1 µM
[19] = target: Macrophage colony-stimulating factor 1 receptor (Homo sapiens) (UniProt P07333); settings: at 1 µM
[20] = target: Tyrosine-protein kinase Fyn (Homo sapiens) (UniProt P06241); settings: at 0.1 µM
Tyrosine-protein kinase Fyn (Homo sapiens), sequence (P06241 2-537 limits assumed): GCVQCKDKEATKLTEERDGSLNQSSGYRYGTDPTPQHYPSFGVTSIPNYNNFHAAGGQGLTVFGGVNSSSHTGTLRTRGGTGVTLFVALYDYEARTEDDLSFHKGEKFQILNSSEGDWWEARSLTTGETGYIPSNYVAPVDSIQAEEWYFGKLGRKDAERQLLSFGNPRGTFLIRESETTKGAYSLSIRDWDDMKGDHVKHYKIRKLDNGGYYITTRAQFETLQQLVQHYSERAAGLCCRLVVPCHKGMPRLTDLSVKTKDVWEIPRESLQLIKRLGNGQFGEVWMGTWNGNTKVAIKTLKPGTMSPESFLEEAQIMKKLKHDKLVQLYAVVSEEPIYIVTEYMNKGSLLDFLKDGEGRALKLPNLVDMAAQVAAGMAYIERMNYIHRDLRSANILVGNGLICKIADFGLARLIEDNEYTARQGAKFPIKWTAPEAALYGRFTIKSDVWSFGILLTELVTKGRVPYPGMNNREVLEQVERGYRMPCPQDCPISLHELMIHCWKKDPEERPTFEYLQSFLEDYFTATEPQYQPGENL

Vascular endothelial growth factor receptor 3 (Homo sapiens), sequence (P35916 whole entry): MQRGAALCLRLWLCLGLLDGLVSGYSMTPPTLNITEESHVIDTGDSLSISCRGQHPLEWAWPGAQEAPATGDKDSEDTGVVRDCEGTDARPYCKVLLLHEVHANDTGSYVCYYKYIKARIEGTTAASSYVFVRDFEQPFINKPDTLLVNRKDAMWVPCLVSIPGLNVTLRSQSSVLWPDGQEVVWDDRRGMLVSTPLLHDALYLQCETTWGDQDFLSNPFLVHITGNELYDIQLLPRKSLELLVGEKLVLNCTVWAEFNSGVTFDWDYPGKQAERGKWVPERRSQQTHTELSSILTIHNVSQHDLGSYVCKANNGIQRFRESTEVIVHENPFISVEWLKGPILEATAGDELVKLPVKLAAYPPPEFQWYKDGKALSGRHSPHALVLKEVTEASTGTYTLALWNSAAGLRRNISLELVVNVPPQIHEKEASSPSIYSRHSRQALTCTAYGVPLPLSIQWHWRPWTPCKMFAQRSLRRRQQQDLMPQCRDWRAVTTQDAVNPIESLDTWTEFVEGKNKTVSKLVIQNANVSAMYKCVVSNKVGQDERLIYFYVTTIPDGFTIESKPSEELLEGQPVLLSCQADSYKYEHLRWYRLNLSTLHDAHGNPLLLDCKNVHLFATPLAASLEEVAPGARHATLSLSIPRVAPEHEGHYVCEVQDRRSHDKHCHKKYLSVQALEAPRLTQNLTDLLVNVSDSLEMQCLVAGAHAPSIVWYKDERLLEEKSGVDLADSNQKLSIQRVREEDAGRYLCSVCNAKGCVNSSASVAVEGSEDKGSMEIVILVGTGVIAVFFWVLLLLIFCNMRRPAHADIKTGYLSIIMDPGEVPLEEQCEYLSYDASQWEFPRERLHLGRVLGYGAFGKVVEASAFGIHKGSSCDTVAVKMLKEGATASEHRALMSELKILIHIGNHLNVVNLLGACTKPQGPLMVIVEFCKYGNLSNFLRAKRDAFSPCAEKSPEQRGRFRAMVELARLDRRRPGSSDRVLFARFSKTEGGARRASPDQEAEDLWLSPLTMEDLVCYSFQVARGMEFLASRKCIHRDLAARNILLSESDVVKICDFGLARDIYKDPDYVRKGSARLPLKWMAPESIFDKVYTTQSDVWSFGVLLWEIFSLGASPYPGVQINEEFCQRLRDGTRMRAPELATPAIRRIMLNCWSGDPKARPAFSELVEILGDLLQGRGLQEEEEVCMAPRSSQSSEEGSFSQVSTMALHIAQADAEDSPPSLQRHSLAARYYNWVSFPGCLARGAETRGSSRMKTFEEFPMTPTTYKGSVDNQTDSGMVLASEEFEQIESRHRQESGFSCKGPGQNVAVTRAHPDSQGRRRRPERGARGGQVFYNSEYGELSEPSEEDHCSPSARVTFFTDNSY
Macrophage colony-stimulating factor 1 receptor (Homo sapiens), sequence (P07333 whole entry): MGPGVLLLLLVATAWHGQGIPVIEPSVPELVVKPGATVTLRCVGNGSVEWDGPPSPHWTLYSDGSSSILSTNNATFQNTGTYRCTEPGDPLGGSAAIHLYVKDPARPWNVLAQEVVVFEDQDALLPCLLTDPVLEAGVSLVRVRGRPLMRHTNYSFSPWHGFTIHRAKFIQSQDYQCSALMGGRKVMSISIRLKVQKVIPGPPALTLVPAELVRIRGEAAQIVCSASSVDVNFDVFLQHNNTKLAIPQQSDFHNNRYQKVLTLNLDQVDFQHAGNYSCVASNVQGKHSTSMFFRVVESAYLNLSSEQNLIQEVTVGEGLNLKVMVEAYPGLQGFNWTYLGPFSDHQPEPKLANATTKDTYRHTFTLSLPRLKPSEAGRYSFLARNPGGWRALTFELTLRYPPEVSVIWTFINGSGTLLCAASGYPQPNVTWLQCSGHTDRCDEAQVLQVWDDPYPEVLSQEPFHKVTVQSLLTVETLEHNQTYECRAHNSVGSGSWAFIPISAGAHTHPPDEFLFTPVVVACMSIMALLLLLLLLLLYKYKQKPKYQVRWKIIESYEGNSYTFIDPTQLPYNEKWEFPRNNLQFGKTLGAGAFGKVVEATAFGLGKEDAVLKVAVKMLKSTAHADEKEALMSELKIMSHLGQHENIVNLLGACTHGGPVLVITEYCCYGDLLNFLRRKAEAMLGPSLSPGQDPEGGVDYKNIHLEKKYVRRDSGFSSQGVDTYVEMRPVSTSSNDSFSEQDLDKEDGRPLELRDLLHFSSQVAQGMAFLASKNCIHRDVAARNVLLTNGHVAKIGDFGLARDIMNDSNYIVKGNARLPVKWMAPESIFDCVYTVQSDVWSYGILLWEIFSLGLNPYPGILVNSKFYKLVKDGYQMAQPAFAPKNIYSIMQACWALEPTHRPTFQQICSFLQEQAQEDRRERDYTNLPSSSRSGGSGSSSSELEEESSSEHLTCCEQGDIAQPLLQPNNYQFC
Serine/threonine-protein kinase Nek7 (Homo sapiens), sequence (Q8TDX7 whole entry, looked up): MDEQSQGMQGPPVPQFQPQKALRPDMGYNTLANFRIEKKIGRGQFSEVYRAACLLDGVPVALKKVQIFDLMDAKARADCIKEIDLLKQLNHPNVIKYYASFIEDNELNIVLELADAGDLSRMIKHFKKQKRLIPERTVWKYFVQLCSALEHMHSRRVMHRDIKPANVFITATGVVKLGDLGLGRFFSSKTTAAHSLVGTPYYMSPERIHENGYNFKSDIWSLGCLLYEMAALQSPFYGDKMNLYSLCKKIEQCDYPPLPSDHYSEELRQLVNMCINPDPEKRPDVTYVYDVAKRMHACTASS
Serine/threonine-protein kinase Nek6 (Homo sapiens), sequence (Q9HC98 whole entry): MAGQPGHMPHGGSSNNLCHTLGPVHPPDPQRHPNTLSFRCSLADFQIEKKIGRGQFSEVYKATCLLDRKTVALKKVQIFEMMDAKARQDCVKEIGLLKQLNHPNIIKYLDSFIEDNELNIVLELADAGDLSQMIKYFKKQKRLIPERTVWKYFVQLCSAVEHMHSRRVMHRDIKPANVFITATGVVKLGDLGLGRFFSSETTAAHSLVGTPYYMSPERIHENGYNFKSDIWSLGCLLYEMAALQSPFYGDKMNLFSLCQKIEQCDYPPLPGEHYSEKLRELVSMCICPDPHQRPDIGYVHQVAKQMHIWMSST
Serine/threonine-protein kinase PLK1 (Homo sapiens), sequence (P53350 whole entry): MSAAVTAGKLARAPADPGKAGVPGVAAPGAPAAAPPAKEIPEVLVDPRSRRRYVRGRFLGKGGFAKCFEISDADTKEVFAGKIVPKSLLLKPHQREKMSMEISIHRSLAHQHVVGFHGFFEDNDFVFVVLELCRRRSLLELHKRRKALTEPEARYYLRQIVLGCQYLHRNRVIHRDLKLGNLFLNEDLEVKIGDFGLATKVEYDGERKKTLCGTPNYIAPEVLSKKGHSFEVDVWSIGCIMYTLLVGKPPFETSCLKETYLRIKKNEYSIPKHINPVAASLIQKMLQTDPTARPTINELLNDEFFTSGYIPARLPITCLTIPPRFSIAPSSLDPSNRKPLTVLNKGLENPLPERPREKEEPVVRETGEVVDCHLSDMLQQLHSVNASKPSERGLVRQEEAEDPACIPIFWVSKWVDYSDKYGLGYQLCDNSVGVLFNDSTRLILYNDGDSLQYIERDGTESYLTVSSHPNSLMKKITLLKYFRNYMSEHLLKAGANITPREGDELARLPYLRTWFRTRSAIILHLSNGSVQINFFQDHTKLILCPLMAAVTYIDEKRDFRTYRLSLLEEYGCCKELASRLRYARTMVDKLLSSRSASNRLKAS

Row | Structure (SMILES) | inhibition [1] [%] | inhibition [2] [%] | inhibition [3] [%] | inhibition [4] [%] | inhibition [5] [%] | inhibition [6] [%] | inhibition [7] [%] | inhibition [8] [%] | inhibition [9] [%] | inhibition [10] [%] | inhibition [11] [%] | inhibition [12] [%] | inhibition [13] [%] | inhibition [14] [%] | inhibition [15] [%] | inhibition [16] [%] | inhibition [17] [%] | inhibition [18] [%] | inhibition [19] [%] | inhibition [20] [%]
1 | COC(=O)Nc1nc2ccc(Oc3ccc(NC(=O)Nc4cccc(Cl)c4)cc3)cc2[nH]1 | 1.25 | 0.97 | 0.11 | 0.46 | 0.04 | 2.21 | -0.77 | 1.46 | 1.97 | 5.35 | 2.84 | -0.55 | 0.69 | 2.99 | 1.8 | 4.07 | 9.34 | 16.5 | 45.2 | 0.86
2 | COC(=O)c1sc(-n2cnc3cc(OC)c(OC)cc32)cc1OCc1ccccc1C(F)(F)F | 8.59 | 2.43 | 0.28 | 4.46 | 3.83 | -0.01 | -1.32 | 6.92 | 4.66 | 6.87 | 7 | 3.92 | 14.4 | 12.7 | 0.96 | 8.44 | 50.2 | 16.2 | 60.9 | 15.6
